Bioassay records (PubChem)
A selection: hits, their analogues and other compounds. The true share with any hit is near 3.7%.
tim10-1 inh – growth inhibitors of tim10-1 mutant yeast; S. cerevisiae tim10-1 ts strain growth, BacTiter-Glo, 24 h; hit rate 2.2% among 330,000; AID 463190; inhibition, % at 20 µM;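 active = inhibition of at least 40%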;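 also: mutant grown at 25 °C; 0% = DMSO wells with yeast and 100% = wells holding no yeast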
PfHsp90 set2 – inhibits growth of yeast expressing Plasmodium falciparum Hsp90; S. cerevisiae expressing PfHsp90, BacTiter-Glo ATP, 48 h; yeast lacking PDR1 and PDR3 efflux regulators; hit rate 0.32% among 310,000; AID 504621; inhibition, % at 9.4 µM;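 active = every replicate shows inhibition above about 80%, whatever the replicate mean, limit read from the data; inconclusive = mean inhibition reaches the set limit but some replicate falls short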;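 also: 0% = DMSO neutral controls and 100% = 20 µM radicicol positive controls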
tim23-1 inh – tim23-1 yeast growth inhibition | AID 463212 | S. cerevisiae tim23-1 growth, BacTiter-Glo luminescence, 24 h | inhibition, % at 20 µM | hit rate 1.3% among 330,000;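 active = growth inhibition of the mutant yeast at or above 50%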;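 also: temperature-sensitive mutant grown at 25 °C; plate controls were DMSO-treated mutant yeast for no effect and medium wells lacking yeast for full effect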
NALP3 yeast inh – inhibitors of NALP3 inflammasome in yeast. hit rate 0.39% among 330,000. Yeast reconstituted NLRP3/ASC/caspase-1, beta-gal luminescence, 24 h. inhibition, % at 10 µM;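 active = inhibition of 50% or more; inactive = inhibition below 50%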;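 also: plate controls were induced DMSO wells for no effect and uninduced yeast grown without galactose for full effect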
TIM10 inh – inhibits growth of TIM10 yeast strain | S. cerevisiae TIM10 strain growth, BacTiter-Glo luminescence, 24 h | inhibition, % at 10 µM | hit rate 1.4% among 330,000 | AID 463195;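 active = inhibition of 40% or more at the single tested concentration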;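 also: wild-type TIM10 isogenic control strain grown at permissive 25 °C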
tim10-1 confirm – confirmation of tim10-1 mutant yeast growth inhibitors. shares compounds with tim10-1 inh. S. cerevisiae tim10-1 ts strain growth, BacTiter-Glo, 24 h. inhibition, % at 20 µM. hit rate 56% among 7,400. AID 463213;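 active = inhibition of yeast growth at or above a set limit in either of two repeat tests at 20 µM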;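 also: tim10-1 mutant grown at permissive 25 °C to find synthetic lethal compounds; 0% = DMSO yeast wells and 100% = medium wells without yeast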
tim10 confirm – TIM10 yeast growth inhibition, confirmed; shares compounds with TIM10 inh; S. cerevisiae tim10 strain growth, BacTiter-Glo luminescence, 24 h; inhibition, % at 10 µM; hit rate 63% among 4,600; AID 463215;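 active = inhibition of yeast growth at or above a set limit in either of two replicates at 10 µM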;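 also: this counterscreen used the strain with wild-type TIM10; 0% = yeast with DMSO and 100% = medium wells lacking yeast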
tim23-1 conf – confirmation of tim23-1 mutant yeast growth inhibitors | inhibition, % at 20 µM | AID 463218 | hit rate 83% among 4,400 | shares compounds with tim23-1 inh | S. cerevisiae tim23-1 growth, BacTiter-Glo luminescence, 24 h;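 active = inhibition above about 39% in either of two replicate wells at 20 µM, limit read from the data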;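 also: temperature-sensitive tim23-1 mutant grown at 25 °C; 0% = DMSO wells with yeast and 100% = medium wells without yeast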
* hit, by the source's call.

`COc1ccc(O)c(C(=O)c2cnn(S(=O)(=O)c3ccc(C)cc3)c2)c1` gave tim10-1 inh 54*, PfHsp90 set2 -7, tim23-1 inh 52*, NALP3 yeast inh 32, TIM10 inh 26, tim10-1 confirm 35* and tim23-1 conf 52*.
For Cc1ccc(C(=O)c2coc3ccc(O)c(Cl)c23)cc1 the results were tim10-1 inh 2, tim23-1 inh 50, NALP3 yeast inh 37 and TIM10 inh 3.
Screening CCS(=O)(=O)c1ncc(Cl)c(C(=O)Nc2ccccc2OC)n1 returned tim10-1 inh -5, PfHsp90 set2 -8, tim23-1 inh 18, NALP3 yeast inh 15 and TIM10 inh -14.
Screening Cc1cc(C(=O)N/N=C/c2ccccc2Br)no1 returned tim10-1 inh -5, PfHsp90 set2 -19, tim23-1 inh 47, NALP3 yeast inh 25 and TIM10 inh 12.
Screening CCOC(=O)N/N=C(C)/C=C/c1ccco1 returned tim10-1 inh 6, PfHsp90 set2 -14, tim23-1 inh 7, NALP3 yeast inh 3 and TIM10 inh 3.
`Cc1noc(/C=C/c2ccccn2)c1[N+](=O)[O-]` gave tim10-1 inh 53*, PfHsp90 set2 -56, tim23-1 inh 62*, NALP3 yeast inh 29, TIM10 inh 51*, tim10-1 confirm 62*, tim10 confirm 58* and tim23-1 conf 54*.
COc1ccc(-c2cc(-c3cc(OC)ccc3O)[nH]n2)cc1 was read as tim10-1 inh 44*, tim23-1 inh 59*, NALP3 yeast inh 12, TIM10 inh 51*, tim10-1 confirm 29*, tim10 confirm 42* and tim23-1 conf 61*.
For COc1ccc(O)c(-c2cc(-c3ccc(F)cc3)n[nH]2)c1 the results were tim10-1 inh 49*, PfHsp90 set2 -16, tim23-1 inh 63*, NALP3 yeast inh -12, TIM10 inh 30, tim10-1 confirm 27 and tim23-1 conf 72*.
O=C(NC(=S)Nc1ccccc1N1CCOCC1)c1cccs1 was read as tim10-1 inh 52*, PfHsp90 set2 -74, tim23-1 inh 59*, NALP3 yeast inh -37, TIM10 inh 57*, tim10-1 confirm 36*, tim10 confirm 38* and tim23-1 conf 60*.
Screening O=C1C(c2ccccc2)=[N+]([O-])c2ccccc21 returned tim10-1 inh 58*, PfHsp90 set2 12, tim23-1 inh 61*, NALP3 yeast inh 25, TIM10 inh 55*, tim10-1 confirm 47*, tim10 confirm 53* and tim23-1 conf -59.
O=C(NC(=S)Nc1ccc(N2CCCCC2)cc1)c1cccs1 was read as tim10-1 inh 44*, PfHsp90 set2 -11, tim23-1 inh 51*, NALP3 yeast inh 31, TIM10 inh 55*, tim10-1 confirm 14, tim10 confirm 27 and tim23-1 conf 50*.
For O=[N+]([O-])c1cc([N+](=O)[O-])c2cc3ccccc3nc2c1 the results were tim10-1 inh 75*, PfHsp90 set2 10, tim23-1 inh 69*, NALP3 yeast inh 4, TIM10 inh 86*, tim10-1 confirm 42*, tim10 confirm 97* and tim23-1 conf 44*.
For CCOC(=O)C1=C(N)OC2=C(C(=O)CC(C)(C)C2)C1C1CCCCC1 (stereo unspecified) the results were tim10-1 inh 45*, PfHsp90 set2 37, tim23-1 inh 56*, NALP3 yeast inh -18, TIM10 inh 28, tim10-1 confirm 34* and tim23-1 conf 46*.
For CCOC(=O)C1=CCN(Cc2ccccc2)CC1 the results were tim10-1 inh -22, PfHsp90 set2 2, tim23-1 inh -3, NALP3 yeast inh 3 and TIM10 inh -6.
